Source: PubChem BioAssay (NCI)
This is part of a sample that, as a whole, favours compounds with a hit. Of some 83,000 tested, about 20% had one in any assay.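 Activity criterion: percent growth below 10, measured after cells in 96-well plates were exposed to a single compound concentration for 48 hours.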 Values without a mark were called inactive. Active and inactive are the calls of the source.

Each compound was assayed on OVCAR-3 ovarian (assay: NCI-60 one-dose screen, 48 h (100 = growth as untreated, 0 = no growth, -100 = all killed)). Details: 10 µM unless noted.
Compound COc1ccc(-c2nc(-c3cc(OC)cc(OC)c3)[nH]c2-c2ccc(OC)cc2)cc1 has a growth of 45.3%. With N#Cc1nc(-c2cccc(Br)c2)cc(-c2ccc(Nc3nc(N4CCCCC4)nc(N4CCCCC4)n3)cc2)c1N the growth was -76.6% (active). Compound NC(N)=N/N=C\c1ccc(OCc2ccccc2)cc1 has a growth of 74.4%. CCN(CC)CCC(CNc1ccnc2cc(Cl)ccc12)c1ccc(O)cc1 (centres undefined) was tested, and the growth was 98.7%. COS(=O)(=O)CCN(CCOS(C)(=O)=O)S(C)(=O)=O was tested, and the growth was 105%.

These compounds were tested on NCI/ADR-RES ovarian in the same assay as above. Details: 10 µM unless noted.
Compound COc1ccc(-c2cn(-c3cccc(C(=O)/C=C/c4ccc(O)c(OC)c4)c3)c(=O)[nH]2)cc1 has a growth of 12.7%. For Cc1ccccc1N1C(c2ccccc2)=NNC12C=CC(=O)c1c(O)cccc12 (centres undefined), the growth was 72.5%. COc1cc(Nc2ccnc3ccc(Br)cc23)cc(OC)c1OC was tested, and the growth was 12.8%. In the case of CN1CCN(Cc2ccc(NC(=O)c3cncc(C#Cc4ccc(N)nc4)c3)cc2C(F)(F)F)CC1, the growth is reported as 25.6%. Work on COc1ccc(Sc2[nH]c(C=O)c3ccccc23)cc1 yielded a growth of 46.8%. COCCOCCOCc1n(Cc2ccc3ccccc3n2)c2ccccc2[n+]1Cc1ccc2ccccc2c1 was tested, and the growth was 98.9%. COc1ccc(C2C3CCc4ccccc4C3=NN2C(=O)c2cc(OC)c(OC)c(OC)c2)cc1O (centres undefined) showed a growth of 102%. For O=c1[nH]cnc2nc[nH]c12, the growth was 97.8%. CC(=O)O[C@H]1[C@H](CC#CC#CC[C@@H]2C[C@]3(C)[C@H]4CC=C5[C@H]6[C@@H](C)[C@H](C)CC[C@]6(C(=O)NCCN(CCN)CCN)CC[C@@]5(C)[C@]4(C)CC[C@H]3C(C)(C)[C@H]2OC(C)=O)C[C@]2(C)[C@H]3CC=C4[C@H]5[C@@H](C)[C@H](C)CC[C@]5(C(=O)NCCN(CCN)CCN)CC[C@@]4(C)[C@]3(C)CC[C@H]2C1(C)C gave a growth of 49.2%. Work on Fc1ccc2nc(-c3ccc(-c4noc(-c5ccc(Cl)cc5)n4)cc3)[nH]c2c1 yielded a growth of 100%. For CCNS(=O)(=O)c1ccc(C)cc1, the growth was 108%. In the case of OC(c1cc(-c2ccc(C(F)(F)F)cc2)nc(-c2ccc(C(F)(F)F)cc2)c1)C1CCCCN1 (centres undefined), the growth is reported as -68.6% (active). Work on CC1(C)C(N(O)C(=O)Nc2ccc(Cl)cc2)N(c2ccc(Cl)cc2)C(=O)N1CC(=O)N/N=C/C=C/c1ccc([N+](=O)[O-])o1 (centres undefined) yielded a growth of 95%. With Cc1cc(N=Nc2ccc(-c3ccc(N=Nc4ccc(O)c(C(=O)O)c4)cc3)cc2)c(N)c(N=Nc2ccc(C(=O)O)cc2)c1N the growth was 97.7%. NC(N)=N/N=C\c1cccc(OCc2ccccc2)c1 showed a growth of 76.5%. CNC(=O)c1ccccc1Sc1ccc2c(/C=C/c3ccccn3)n[nH]c2c1 gave a growth of 36.9%. CC(=O)c1c(C)nc(-c2cc(C)cc(Cl)c2)nc1-c1cccc(Oc2ccccc2)c1 showed a growth of 25.1%. CCN(CC)Cc1cc(Nc2nc(NC3CCC(N(C)C)CC3)c3ccccc3n2)ccc1OC (centres undefined) gave a growth of 98.1%. For Cc1nc2c(-c3cnc(N)nc3)nc(N3CCOCC3)nc2n1C(C)C, the growth was -5.49% (active). Work on C[C@@H]1C[C@H](N)C[C@H](c2ccncc2NC(=O)c2ccc(F)c(-c3c(F)cccc3F)n2)C1 yielded a growth of 65.8%. Compound Nc1nonc1-c1nc2ccccc2n1Cc1ccc(F)cc1 has a growth of 36.8%. Work on C=CC[C@]1(O)CC[C@H]2[C@@H]3CCc4cc(O)ccc4[C@H]3CC[C@@]21C yielded a growth of 87.5%. In the case of [Ag].[Ag].[NH-]S(=O)(=O)c1ccc(N=Nc2cc(N=Nc3ccc(S([NH-])(=O)=O)cc3)c3c(NC(=O)C(Cl)Cl)cccc3c2OC(=O)C(Cl)Cl)cc1.[c-]1nccs1.[c-]1nccs1, the growth is reported as 90.4%. CCCCCCCCCCCCCCC(C(=O)OCC)C(=O)OCC was tested, and the growth was 104%. Compound CN(C)c1ccc(C(c2ccccc2)c2ccc(N(C)C)cc2)cc1 has a growth of 85%. In the case of Cc1n(Cc2ccc3ccccc3n2)cc[n+]1Cc1ccc2ccccc2c1, the growth is reported as 98.7%. FC(F)(F)c1ccc(/C=N/Nc2nnc3n2N=C(c2ccc(Cl)cc2)CS3)cc1 showed a growth of 47.4%. CS(=O)(=O)Nc1cc(-c2cc3ncc(C#N)c(Nc4ccc(Oc5ccccc5)c(Cl)c4)c3s2)cnc1Cl gave a growth of 72.2%. Compound Cc1cc(C)c2c(n1)sc1c(Nc3ccc(O)cc3)ncnc12 has a growth of 19.1%. With c1ccc(C2=Nc3ccccc3SC2)cc1 the growth was 113%. COc1cc2c(cc1OCCCOc1cc3c(cc1OC)C(=O)N1CCC[C@H]1C=N3)C=CC(C)(C)O2 gave a growth of 109%. O=[N+]([O-])c1cccc(N=C(Nc2cccc([N+](=O)[O-])c2)c2ccccc2)c1 was tested, and the growth was 75.6%. C=CCn1c(C)nc2cc(Nc3nc(N4CCOCC4)nc4nc[nH]c34)ccc21 was tested, and the growth was 108%. In the case of C=C1NC(=O)C(C(C)CC)NC(=O)C2CSCC(NC(=O)CCC(=O)O)C(=O)NC(Cc3ccccc3)C(=O)NC(C)C(=O)NC(CC(C)CC)C(=O)NC(C(=O)NC(Cc3ccccc3)C(=O)N3CCCC3C(=O)N2)C(C)OC(=O)C(CO)NC(=O)C(C(O)COC)N(C)C(=O)C(C(C)C)NC(=O)C(CC(C)CC)NC1=O (centres undefined), the growth is reported as 9.55% [6 µM] (active). Compound COc1ccc(-c2nc(-c3cc(OC)cc(OC)c3)[nH]c2-c2ccc(OC)cc2)cc1 has a growth of 53.9%. For N#Cc1nc(-c2cccc(Br)c2)cc(-c2ccc(Nc3nc(N4CCCCC4)nc(N4CCCCC4)n3)cc2)c1N, the growth was 24.3%. Compound NC(N)=N/N=C\c1ccc(OCc2ccccc2)cc1 has a growth of 80%. CCN(CC)CCC(CNc1ccnc2cc(Cl)ccc12)c1ccc(O)cc1 (centres undefined) gave a growth of 99.8%. In the case of COS(=O)(=O)CCN(CCOS(C)(=O)=O)S(C)(=O)=O, the growth is reported as 105%.
